Assay outcomes as filed in PubChem BioAssay.
HIF-2a block: inhibitors of HIF-2a. 786-0 RCC cells HIF-2a reporter, luciferase luminescence, overnight. inhibition, % at 18.8 µM. hit rate 0.72% among 360,000. AID 624352;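 active = inhibition of the luminescence signal of 40% or more relative to plate controls, in a single-dose primary screen at 18.75 µM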
TWEAK-Fn14 inh: TWEAK-Fn14 signaling inhibition. TWEAK-stimulated Fn14 reporter cells, luciferase luminescence, 8 h. inhibition, % at 10 µM. hit rate 2% among 360,000; in the data active = inhibition above about 50%
CF NFkB inh: cystic fibrosis NF-kB activation inhibition | KKLEB NF-kB-GFP reporter, PAF-induced, GFP fluorescence overnight | inhibition, % at 5 µM | hit rate 0.86% among 360,000 | AID 588850;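 active = at least 50% inhibition at 5 µM, scaled per plate between neutral and stimulator controls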;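 also: PAF is a Pseudomonas aeruginosa culture filtrate used as stimulus; plate controls were PAF-stimulated DMSO wells for no effect and unstimulated DMSO wells for full effect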
TROY signal inh: inhibitors of TROY-dependent NF-kB signaling. Q293 LMP1-TROYcd NF-kB luciferase reporter, 4 h. AID 1347056. inhibition, % at 10 µM. hit rate 0.98% among 360,000;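 active = compounds whose plate-normalised and pattern-corrected inhibition of the luciferase reporter signal at the single screening dose is 50% or more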
Peg3 promoter: inhibitors of Peg3 promoter; HeLa PEG-Prom luciferase reporter, luminescence, overnight; inhibition, % at 20 µM; hit rate 1.7% among 360,000; AID 588405;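 active = inhibition of at least 50% at 20 µM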
KKLEB tox: counter-screen for CF NF-kB inhibitors: cytotoxicity. KKLEB CF airway cells viability, ATPlite luminescence, overnight; hits give low values; cells stimulated with P. aeruginosa culture filtrate. activity change (cytotoxicity), % at 5 µM. hit rate 0.36% among 360,000. AID 602141;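 active = corrected activity change at or below -50% at 5 µM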
The depositor's hits bear a star; . = no result shown. Rows were chosen to be rich in hits. Some 4% of all compounds tested hit in one or more screens of this group.

SMILES | HIF-2a block | TWEAK-Fn14 inh | CF NFkB inh | TROY signal inh | Peg3 promoter | KKLEB tox
CCC(CO)Oc1cc(NCc2ccc(Cl)cc2)c2ncn(C(C)C)c2c1 (centres undefined) | 3 | 0 | 15 | 4 | 15 | -6
NC(CCc1ccccc1)c1csc(Nc2ccccn2)n1 (centres undefined) | 1 | -24 | -11 | 11 | 25 | -11
CN1CCN(C(=O)c2ccccc2N(Cc2ccccc2)S(=O)(=O)c2ccccc2)CC1 | 25 | -4 | 6 | 11 | 20 | -2
CN1CCN(c2ccc3sc(-n4ccc5ccccc54)nc3c2)CC1 | -25 | 65* | 6 | 80* | 9 | -49
CCc1ccc(C(=O)NC(=S)Nc2ccc(N3CCOCC3)cc2)cc1 | -35 | 22 | -3 | 53* | -13 | -4
O=C(Nc1ccc(N2CCN(C(=O)c3ccco3)CC2)c(Cl)c1)c1cccs1 | -69 | 108* | -15 | 35 | -2 | -1
COc1ccc(OCC(=O)NC2CC(C)(C)NC(C)(C)C2)cc1 | -1 | 65* | 1 | 63* | 4 | 6
COc1ccc2sc(-c3ccccc3OC)c(-c3ccc(OCCN4CCOCC4)cc3)c2c1 | 12 | -2 | 38 | 9 | 23 | -27
COc1cc(Nc2ncc3c(n2)CCN(C(=O)Nc2ccc(C(C)C)cc2)C3)cc(OC)c1OC | -15 | 22 | 20 | 38 | 18 | -2
CC(=O)c1ccc(Nc2nc(C(N)CC(C)C)cs2)cc1 (centres undefined) | 9 | -14 | 11 | 9 | 4 | 0
O=C(O)c1cc(-c2ccc(/C=C3/SC(=S)N(Cc4ccccc4)C3=O)o2)ccc1Cl | -166 | 34 | -30 | 52* | -74 | 0
BrC(=C\c1ccccc1)/C=N/Nc1ccc2nncn2n1 | -96 | -12 | -5 | -34 | -44 | 3
COc1cccc(N=CNc2cccc(OC)c2)c1 | -177 | 6 | 5 | -41 | -137 | 5
Cc1cccc(C(=O)Nc2ncc(CN3CCOCC3)s2)c1 | -24 | 66* | 7 | -6 | -1 | 0
O=C1COc2ccc(-c3csc(=Nc4ccc(OC(F)F)cc4)n3CC3CCCO3)cc2N1 (centres undefined) | 8 | 47 | -23 | 44 | 34 | -6
COc1ccccc1N1CCN(S(=O)(=O)c2c(C(=O)N3CCOCC3)c(C)n(C)c2C)CC1 | 11 | 1 | -1 | 8 | 16 | 3
COc1ccc2c(c1OC)C(=O)N1c3ccccc3SC21 (centres undefined) | -244 | -56 | -6 | -49 | -332 | -4
c1cc2c(cc1C1CCCCC1)c1c3n2CCCNC3CCC1 (centres undefined) | 31 | -23 | 20 | -15 | 104* | -16
Cc1ccnc(NC(=O)Nc2cccc(F)c2)c1 | -74 | 66* | -8 | -19 | -118 | 13
CN(C)C(CNC(C(=O)Nc1ccc(F)cc1)c1ccccc1)c1ccccc1 (centres undefined) | -7 | 16 | 1 | -46 | -4 | -3
CS(=O)(=O)N1CCN(c2ccc([N+](=O)[O-])c(NCc3ccccc3)c2)CC1 | 14 | 75* | 6 | . | 28 | -5
O=C(CSc1nnc(C2CC2)n1-c1ccccc1)N1CCCC1 | 13 | 1 | 14 | -6 | 16 | -14
COc1ccc(CN2C(=O)c3ccccc3C2c2nnnn2C(C)C)cc1OC (centres undefined) | 3 | 13 | . | -3 | . | .
COc1ccccc1NCC(=O)N/N=C/c1c(O)ccc2ccccc12 | 9 | 36 | 9 | 24 | 56* | -17
CCc1ccc(NC(=O)COc2cccc(-n3cnnn3)c2)cc1 | -31 | -27 | -5 | -20 | -13 | -2
